Rows were chosen to be rich in hits. Some 5.8% of all compounds tested hit in one or more screens of this group.
KB-3-1 cytotox: qHTS assay for MDR1-selective chemotherapeutics: Primary screen using the parental adenocarcinoma cell KB-3-1; Potency, µM (doses to about 46.1 µM), actives largely listed as cytotoxic; KB-3-1 viability, CellTiter-Glo ATP luminescence, 72 h; AID 1347075, 2019; actives 1.4% (n = 400,000); note: % is set by controls: 0 for no effect and ±100 for the full control effect; nearly all actives have a fitted effect of over 60% in size
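Cytotoxicity in the drug-sensitive parental line KB-3-1 was scored as loss of CellTiter-Glo luminescence following 72 h incubation with compound. Values come from curve fitting of normalized concentration-response data.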
KB-V1 MDR tox: qHTS assay for MDR1-selective chemotherapeutics: Primary screen using the drug-selected MDR subline cells KB-V1; Potency, µM (series often up to 46.1 µM), usual class: cytotoxic; AID 1347076, 2019; actives 3.4% (n = 400,000); KB-V1 MDR cells viability, CellTiter-Glo, 72 h; note: % is set by controls: 0 for no effect and ±100 for the full control effect; nearly all actives have a fitted effect of over 60% in size
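Cytotoxicity via CellTiter-Glo luminescence after 72 h compound exposure at 37 degrees C. Cells: drug-selected KB-V1 line, DMEM phenol-red free plus 10% FBS. Compounds tested at multiple concentrations; normalized data fitted to concentration-effect curves.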
PINK1 expr mod: A Quantitative High throughput Screen to Identify Chemical Modulators of PINK1 Expression. actives 0.2% (n = 410,000). PINK1 immunofluorescence, high-content cytometry, 24 h. Potency, µM (series often up to 76.6 µM), for the others: at the highest dose activation (PINK1 increase), usual class: activators; active = well fitted activation curve with a large enough effect; inconclusive = small, poorly fitted or top-dose-only effect; cell line not stated here; note: % of control where 0% means no effect; nearly all actives have a fitted effect of over 65% in size
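Compound titrations (5 concentrations, 24 h) on a stable cell line; DMSO and CCCP controls. Endpoint: fixed-cell PINK1 immunofluorescence with mitochondrial, cell and nuclear markers, scanned by microplate cytometer.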
ALOX12 inh: Primary qHTS assay for inhibitors of human arachidonate 12S-lipoxygenase (ALOX12): Round 2 | Potency, µM (titrated, usually from 108 µM), without a hit: at the highest dose activity change, negative = inhibition, actives largely listed as inhibitors | purified 12hLO, xylenol orange hydroperoxide absorbance | actives 1.1% (n = 580,000); note: % is set by controls: 0 for no effect and ±100 for the full control effect
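Purified human 12hLO at 150 nM in 25 mM Hepes, 0.01% Triton X-100, pH 7.0, preincubated 15 min at room temperature with compound. Reaction started with 40 uM arachidonic acid, 30 min at room temperature. Hydroperoxide measured by Fe-xylenol orange, 573/405 nm absorbance ratio.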
MCF10A rereplic: A quantitative high throughput screen for small molecules that induce DNA re-replication in MCF 10a normal breast cells | MCF 10A DNA re-replication, Hoechst nuclear intensity, 48 h | AID 624296, 2012 | actives 2.9% (n = 350,000) | Potency, µM (top dose mostly 46.1 µM), for the others: at the top dose activity, positive = re-replication, actives largely listed as activators; note: % of control where 0% means no effect; nearly all actives have a fitted effect of over 50% in size
SW480 rerep: A quantitative high throughput screen for small molecules that induce DNA re-replication in SW480 colon adenocarcinoma cells | SW480 DNA re-replication, Hoechst DNA content imaging, 48 h | actives 1.8% (n = 340,000) | Potency, µM (doses to about 46.1 µM), for the others: at the highest dose re-replication activation, usual class: activators; note: % of control where 0% means no effect; nearly all actives have a fitted effect of over 55% in size
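Readout is total intensity of Hoechst-stained nuclei, excited at 405 nm and collected at 500-530 nm. Compound treatment lasted 48 hr at 37 C in 5% CO2 before staining.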
An asterisk follows results filed as active; [ ] = dose if it differs, or a comment. Unless noted, calls come from the whole dose curve; as a rule, active = well fitted curve in the direction sought with a large enough effect; inconclusive = small, poorly fitted or top-dose-only effect, or another doubt; inactive = no such curve, though single readings can be large; an effect the other way counts as inactive or inconclusive. Potency is the fitted concentration of half-maximal effect.

Results for CN(C(=O)COC(=O)Cc1n[nH]c(=O)c2ccccc12)C1(C#N)CCCCC1 ?
ALOX12 inh: 1.1%

How did O=S(=O)(c1ccccc1)N1CCC(O)(CSc2ccc(Cl)cc2)CC1 do in these assays?
KB-3-1 cytotox: inconclusive; KB-V1 MDR tox: 23.1µM*; PINK1 expr mod: -0.3%; ALOX12 inh: 0.5%; MCF10A rereplic: inconclusive; SW480 rerep: 3.7%

Results for Cn1c(=O)[nH]c(=O)c2c1nc(N1CCN(Cc3ccccc3F)CC1)n2CCCc1ccccc1 ?
ALOX12 inh: -2.5%

Results for Cc1nn(Cc2ccccc2Cl)c(C)c1C(=O)NCCN1C(=O)S/C(=C\c2ccccc2)C1=O ?
KB-3-1 cytotox: inactive; KB-V1 MDR tox: inconclusive; PINK1 expr mod: 2.0%; ALOX12 inh: -3.8%; MCF10A rereplic: 16.4µM*; SW480 rerep: -6.8%

Results for Cc1ccccc1C(C(=O)NCc1ccco1)N(CC1CCCO1)C(=O)Cn1nnc2ccccc21 (stereo unspecified) ?
KB-3-1 cytotox: inactive; KB-V1 MDR tox: inconclusive; PINK1 expr mod: 2.6%; ALOX12 inh: 0.0%; MCF10A rereplic: 11.0%; SW480 rerep: 2.2%

What do the screens show for `CCCCCCCCCCOC(=O)C[N+](C)(C)Cc1ccccc1`?
ALOX12 inh: 44.7µM*

What do the screens show for `Cc1[nH]c2ccccc2c1/C=N/NC(=O)c1cc(-c2ccncc2)nc2ccccc12`?
KB-3-1 cytotox: inconclusive; KB-V1 MDR tox: inactive; PINK1 expr mod: 4.6%; ALOX12 inh: 8.4%; MCF10A rereplic: inconclusive; SW480 rerep: 13µM*

How did COc1ccccc1-c1nc(C#N)c(N2CCc3ccccc3C2)o1 do in these assays?
KB-3-1 cytotox: inconclusive; KB-V1 MDR tox: inconclusive; PINK1 expr mod: -6.6%[38.3 µM]; ALOX12 inh: 5.4%; MCF10A rereplic: 16.4µM*; SW480 rerep: 16.9%

How did CC(=O)NC(C(=O)c1ccccc1)C(=O)c1ccccc1 do in these assays?
KB-3-1 cytotox: inactive; KB-V1 MDR tox: inactive; PINK1 expr mod: -0.8%; ALOX12 inh: -0.5%; MCF10A rereplic: -73.5%; SW480 rerep: 0.517µM*

What do the screens show for `CC1=NN(C(N)=S)C(=O)C1N=Nc1ccc(Cl)cc1Cl` (stereo unspecified)?
KB-3-1 cytotox: inactive; KB-V1 MDR tox: inconclusive; PINK1 expr mod: 0.6%; ALOX12 inh: 0.0%; MCF10A rereplic: 0.0%; SW480 rerep: -0.6%

What do the screens show for `CC1=CC(=O)C=C(C)C1=NOC(=O)/C=C\c1ccccc1`?
KB-3-1 cytotox: inactive; KB-V1 MDR tox: inactive; PINK1 expr mod: 0.0%; ALOX12 inh: -11.6%; MCF10A rereplic: inconclusive; SW480 rerep: 5.8µM*

Results for CC(Sc1nc(-c2cccs2)nc2ccccc12)C(=O)NC(C)(C)C (stereo unspecified) ?
ALOX12 inh: 5.0%

Results for O=S(=O)(NCc1ccccc1Cl)c1ccc2c(c1)OCCO2 ?
ALOX12 inh: 0.8%

What do the screens show for `COC(=O)c1[nH]c2ccc(F)cc2c1NC(=O)CCN1CCCC(C)(C)C1`?
ALOX12 inh: -20.7%

Results for CCOCc1cc(CN2CCN(c3cccc(Cl)c3)CC2)c(O)c2ncccc12 ?
PINK1 expr mod: 1.6%; ALOX12 inh: 6.9%

What do the screens show for `Cc1cccc(C2CC(=O)NC3=C2C(=O)CC(C)(C)C3)c1` (stereo unspecified)?
ALOX12 inh: 11.8%
